Data as given in PubChem BioAssay (Tox21).
Records with an inconclusive call do not appear. Active and inactive are the calls of the source. The call rests on the fitted dose curve.

Biological target: Vitamin D3 receptor (Homo sapiens) (UniProt P11473)
Test: qHTS assay to identify small molecule agonists of the vitamin D receptor (VDR) signaling pathway (AID 743222)
Conditions: HEK293T VDR-UAS-bla, beta-lactamase FRET ratio, 16 h; series mostly up to 63.5 µM
Text: National Center for Advancing Translational Sciences [NCATS]
NIH Chemical Genomics Center [NCGC]
U.S. Environmental Protection Agency [EPA]
National Institutes of Environmental Health Sciences [NIEHS]
National Toxicology Program [NTP]
U.S. Food and Drug Administration [FDA]
The vitamin D receptor (VDR), a member of nuclear hormone receptor superfamily, plays a critical role in calcium homeostasis and bone metabolism. It is also involved in cell differentiation and growth, and thrombogenicity.
Tox21 Assay Protocol Summary:
VDR-bla cells were dispensed at 2,000 cells/6 uL/well into black wall/clear-bottom 1536-well plates using a Multidrop Combi (Thermo Fisher Scientific, Waltham, MA) dispenser. After the assay plates were incubated at a 37C and 5% CO2 for 4 h, 23 nL of compounds dissolved in DMSO, positive controls or DMSO only was transferred to the assay plate by a Pintool station (Kalypsys, San Diego, CA). The plates were incubated at 37C and 5% CO2 for 16 h. After 1 uL of LiveBLAzerTM B/G FRET substrate was added using a Bioraptr Flying Reagent Dispenser (FRD) workstation (Beckman Coulter, Indianapolis, IN, USA), the plates were incubated at room temperature for 2 h, and fluorescence intensity was measured by an Envision plate reader (PerkinElmer, Shelton, CT).

Vitamin D3 receptor (Homo sapiens), sequence (P11473 whole entry, looked up): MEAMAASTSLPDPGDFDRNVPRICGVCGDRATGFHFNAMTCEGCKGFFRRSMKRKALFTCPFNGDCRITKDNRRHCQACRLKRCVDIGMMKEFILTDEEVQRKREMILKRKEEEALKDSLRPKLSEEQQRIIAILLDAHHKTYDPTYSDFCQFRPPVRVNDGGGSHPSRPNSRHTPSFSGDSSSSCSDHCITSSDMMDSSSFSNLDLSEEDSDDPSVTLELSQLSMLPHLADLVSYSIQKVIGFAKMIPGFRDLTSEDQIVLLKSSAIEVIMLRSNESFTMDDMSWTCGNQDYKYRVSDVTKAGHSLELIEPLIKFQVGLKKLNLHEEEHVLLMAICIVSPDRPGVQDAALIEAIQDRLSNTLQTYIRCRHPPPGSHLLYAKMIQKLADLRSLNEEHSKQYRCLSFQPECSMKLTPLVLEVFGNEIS

Which outcome does the source give for `CC(C)=C[C@@H]1[C@@H](C(=O)OCc2coc(Cc3ccccc3)c2)C1(C)C` here?
Its outcome is “inactive”.

Which outcome does the source give for `CCCCN(CC)C(=O)SCCC` here?
The outcome was “inactive”.

For `Oc1ccccc1Cl`, which outcome is on record?
The outcome was “inactive”.

With `C=C(C)CCl` as the compound, how does the outcome read?
The outcome was “inactive”.

How did the outcome turn out when `O=c1[nH]c2ccccc2c(=O)o1` was run?
Its outcome is “inactive”.

`C[C@]12CC[C@H]3[C@@H](CC[C@@]45O[C@@H]4C(O)=C(C#N)C[C@]35C)[C@@H]1CC[C@@H]2O` was tested. Which outcome did it give?
Its outcome is “inactive”.

With `O=S(=O)(c1ccc(O)cc1)c1ccc(O)cc1` as the compound, how does the outcome read?
Its outcome is “inactive”.

For `CN1C(=O)CN=C(c2ccccc2)c2cc(Cl)ccc21`, which outcome is on record?
Its outcome is “inactive”.

Which outcome does the source give for `ClCc1cccnc1` here?
Its outcome is “inactive”.

How did the outcome turn out when `Cc1cc(-c2cc(C)c(N)c(C)c2)cc(C)c1N` was run?
The outcome was “inactive”.

For `CCNc1nc(NC(C)(C)C)nc(SC)n1`, which outcome is on record?
Its outcome is “inactive”.

How did the outcome turn out when `CC(C)OC(=O)Nc1ccccc1` was run?
Its outcome is “inactive”.

For `CC(C)OC(=O)Nc1cccc(Cl)c1`, which outcome is on record?
Its outcome is “inactive”.

How did the outcome turn out when `C1CN2CCN1CC2` was run?
The outcome was “inactive”.

`Cc1ccc([N+](=O)[O-])cc1C` was tested. Which outcome did it give?
The outcome was “inactive”.

For `Clc1ccc(Cl)cc1`, which outcome is on record?
Its outcome is “inactive”.

How did the outcome turn out when `O=S(=O)(c1ccc(Cl)cc1)c1cc(Cl)c(Cl)cc1Cl` was run?
Its outcome is “inactive”.

With `COC(=O)NS(=O)(=O)c1ccc(N)cc1` as the compound, how does the outcome read?
The outcome was “inactive”.

Which outcome does the source give for `CC(C#N)CCC#N` (stereo not given) here?
Its outcome is “inactive”.

With `O=NN1CCCC1` as the compound, how does the outcome read?
The outcome was “inactive”.

With `[O-][Cl+2]([O-])O` as the compound, how does the outcome read?
Its outcome is “inactive”.

How did the outcome turn out when `CC1C=[C-]C=C1.[C-]#[O+].[C-]#[O+].[C-]#[O+].[Mn]` was run?
Its outcome is “inactive”.

Which outcome does the source give for `O=c1[nH]c(=O)[nH]c(=O)[nH]1` here?
The outcome was “inactive”.

How did the outcome turn out when `COc1ccc2c3c1O[C@H]1[C@@H](O)C=C[C@H]4[C@@H](C2)N(C)CC[C@@]341` was run?
Its outcome is “inactive”.

For `CCCC1COC(Cn2cncn2)(c2ccc(Cl)cc2Cl)O1` (stereo not given), which outcome is on record?
The outcome was “inactive”.

For `NCC(O)c1ccc(O)cc1` (stereo not given), which outcome is on record?
Its outcome is “inactive”.

How did the outcome turn out when `CCCN(CCC)N=O` was run?
The outcome was “inactive”.

How did the outcome turn out when `Cc1ccc(N)cc1N` was run?
Its outcome is “inactive”.

How did the outcome turn out when `CC(=O)C=C(C)C` was run?
The outcome was “inactive”.

With `CN=C=S` as the compound, how does the outcome read?
The outcome was “inactive”.

How did the outcome turn out when `O=c1ccc(=O)[nH][nH]1` was run?
Its outcome is “inactive”.

For `COC(=O)c1ccccc1C(=O)OC`, which outcome is on record?
Its outcome is “inactive”.

With `Cc1cc(Cl)ccc1O` as the compound, how does the outcome read?
Its outcome is “inactive”.

`O=[N+]([O-])c1ccc(Oc2ccc(Cl)cc2Cl)cc1` was tested. Which outcome did it give?
The outcome was “inactive”.

How did the outcome turn out when `Cc1cccc([N+](=O)[O-])c1` was run?
The outcome was “inactive”.

Which outcome does the source give for `CN(C)N=O` here?
The outcome was “inactive”.

With `C=CC(N)=O` as the compound, how does the outcome read?
Its outcome is “inactive”.

With `CCC[N+](=O)[O-]` as the compound, how does the outcome read?
Its outcome is “inactive”.

How did the outcome turn out when `C#CCN(C)[C@H](C)Cc1ccccc1` was run?
The outcome was “inactive”.

With `CCCCOC(=O)c1ccccc1C(=O)OCCCC` as the compound, how does the outcome read?
Its outcome is “inactive”.
